From the OligoGym collection
Also: reference of the scale not given here.

Each sequence was assayed against RAET1E (assay: pooled miR-30 sensor sort-seq; sequence = guide strand). Conditions: shRNA.
Work on TTGACCATGTTGTTGTCACTGT yielded a sensor-assay potency score (higher = more potent) of 0.253.
For TTCCATGTCTCCTTGATCTTAC, the sensor-assay potency score (higher = more potent) was -0.262.
TCATGATTAATTACTGTCCAGG was tested, and the sensor-assay potency score (higher = more potent) was -0.855.
TTTGATGTCACAAAGGAGCATC gave a sensor-assay potency score (higher = more potent) of -0.244.
With TTACTGGTGACACTGTCGGTTC the sensor-assay potency score (higher = more potent) was -0.629.
TATCTGAAGCATTTACTGGTGA was tested, and the sensor-assay potency score (higher = more potent) was 0.282.
Sequence TTTATAGTGAAGTTGAAGCAAA has a sensor-assay potency score (higher = more potent) of -1.04.
TTGTTGTCACTGTTGTACTGAA gave a sensor-assay potency score (higher = more potent) of -0.561.
Sequence TTCACGTTGACAAAACATCTCG has a sensor-assay potency score (higher = more potent) of -0.11.
TTGACAAAACATCTCGACTTGC showed a sensor-assay potency score (higher = more potent) of -0.439.
With TTCATGATTAATTACTGTCCAG the sensor-assay potency score (higher = more potent) was -0.655.
Work on TTTACTGGTGACACTGTCGGTT yielded a sensor-assay potency score (higher = more potent) of 0.119.

The sequences below were run against RAI2 in the same assay as above. Conditions: shRNA.
For TCAGCCTTGACTTCGCCGCTGG, the sensor-assay potency score (higher = more potent) was -0.358.
TTGTTGTGGATGGTACTGGAGG was tested, and the sensor-assay potency score (higher = more potent) was -0.912.
TCGGATTGAGCTCTGGTGCGGA was tested, and the sensor-assay potency score (higher = more potent) was -0.201.
TTCTTTAACTTTATGCTCCGGT showed a sensor-assay potency score (higher = more potent) of 0.268.
TTTTCAGCCTTGACTTCGCCGC showed a sensor-assay potency score (higher = more potent) of -0.377.
TTGAAGGAGAAGTTTTTGGTGG gave a sensor-assay potency score (higher = more potent) of -0.107.
With TTCAGAACTCTGAGGCACCGGG the sensor-assay potency score (higher = more potent) was -0.474.
With TCGACAGAGACAATGACCTTGG the sensor-assay potency score (higher = more potent) was -0.196.
TTTATAAAACCAATGCACCTTT was tested, and the sensor-assay potency score (higher = more potent) was -0.626.
TTTAACTTTATGCTCCGGTTTT was tested, and the sensor-assay potency score (higher = more potent) was -1.48.
With TTTCTTTAACTTTATGCTCCGG the sensor-assay potency score (higher = more potent) was -0.775.
TTGAGCTCTGGTGCGGAGCTTC gave a sensor-assay potency score (higher = more potent) of -0.528.

These sequences were tested against RANBP9 in the same assay as above. Conditions: shRNA.
TAATTCTTCTAGAACGGTCTGG was tested, and the sensor-assay potency score (higher = more potent) was 0.443.
TTTCTTTCAAGTAAACTTGGGT was tested, and the sensor-assay potency score (higher = more potent) was -0.134.
Sequence TAACAGGATAACTGTCTTGAGA has a sensor-assay potency score (higher = more potent) of -1.15.
TTTTGTATCATGGTCTGCCATT was tested, and the sensor-assay potency score (higher = more potent) was -1.46.
For TAGTAGACTGAATGCATCCTTC, the sensor-assay potency score (higher = more potent) was -0.448.
With TAACTGTCTTGAGACTTTGGAC the sensor-assay potency score (higher = more potent) was -0.743.
For TTGCTTGCAGCTCTCGTCCAAA, the sensor-assay potency score (higher = more potent) was -0.93.
TTCGGTGTCACAATCTTCCATT gave a sensor-assay potency score (higher = more potent) of -0.713.
For TACTACAACTTTCAAAACCTGA, the sensor-assay potency score (higher = more potent) was -0.44.
With TAGCTGAACTTGTCCTTCGGGC the sensor-assay potency score (higher = more potent) was -0.541.
TTGGACTACTAAAAGGTCGAGG showed a sensor-assay potency score (higher = more potent) of -0.167.

The sequences below were run against RANGAP1 in the same assay as above. Conditions: shRNA.
Sequence TTGAACACAGATGACACCTTTA has a sensor-assay potency score (higher = more potent) of -0.0745.
With TTGACCTTGTCTTCACTCTTGA the sensor-assay potency score (higher = more potent) was 0.405.
In the case of TCACATCTTTAGCATCTTCTGC, the sensor-assay potency score (higher = more potent) is reported as -0.932.
TTCACTCTTGAGCAGACCCATG showed a sensor-assay potency score (higher = more potent) of -1.41.
